We go through nine molecules from PubChem BioAssay.

Test [1] in a line: E. coli DRC41 culture turbidity changes, primary screen, E. coli filamentation inducer project, strain DRC41, OD650, 48 h (AID 1152).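 Note: E. coli MC1000 strain DRC41 lacking acrAB efflux pump and sulA.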 The conditions noted are these: E. coli DRC41 (acrAB sulA), higher = more signal, called active from +8 up or from −8 down.
The nature of test [2]: small-molecule binders of probe aLefty1, primary screen, biochemical, small-molecule microarray, 635/667 nm fluorescence (AID 1153).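 Note: score merges spot fluorescence with signal-to-noise ratio from the scanned slide images.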 The note with it: higher = more signal.
Test [3] can be described thus: PSAC antagonists in infected red cells, primary screen, cell-based, P. falciparum Indochina, OD700, 1 h (AID 1154). The note with it: P. falciparum Indochina infected RBC osmotic lysis, higher = more signal, called active from +8 up or from −8 down.
Test [4] in a line: PSAC antagonists in infected red cells, primary screen, cell-based, P. falciparum Indochina, OD700, 2 h (AID 1155).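 Note: lysis reports solute entry through the parasite surface anion channel PSAC; channel blockers reduce lysis of infected cells.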 The conditions noted are these: P. falciparum Indochina infected erythrocytes, osmotic lysis OD700; higher = more signal, called active from +8 up or from −8 down.
Test [5] can be described thus: osmotic lysis modulators in infected erythrocytes, primary screen, PSAC antagonist project, cell-based, P. falciparum Indochina, OD700, 3 h (AID 1156). The conditions noted are these: higher = more signal, called active from +8 up or from −8 down.
Test [6] in a line: PSAC antagonists in infected red cells, primary screen, cell-based, P. falciparum Indochina, OD700, 18 h (AID 1157). The note with it: P. falciparum Indochina infected erythrocytes, osmotic lysis OD700, 18 h; higher = more signal, called active from +8 up or from −8 down.
Test [7] can be described thus: modulators of S6 phosphorylation in cells, primary screen, cell-based, A549, cytoblot, luminescence, serum-stimulated (AID 1158).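 Note: serum-stimulated A549 lung adenocarcinoma cells; signal is phosphorylated S6 detected by cytoblot immunostaining with HRP secondary.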 The conditions noted are these: A549 phospho-S6 cytoblot, 5 h, higher = more signal.
The target in test [8] is NADPH oxidase 2 (Homo sapiens) (UniProt P04839). Nature of the test: NOX2-dependent H2O2 signal modulators, primary screen, NOX inhibitor project, cell-based, HEK293-NOX2, PMA-stimulated, Amplex Red fluorescence (AID 1159). Note: test concentration not given here. The note with it: 45 min, higher = more signal, called active from +8 up or from −8 down.
In test [9] the target is NADPH oxidase 4 (Homo sapiens) (UniProt Q9NPH5). Briefly: NOX4-dependent H2O2 signal modulators, primary screen, NOX inhibitor project, cell-based, HEK293-NOX4, tetracycline-induced, Amplex Red fluorescence (AID 1160). The conditions noted are these: 45 min, higher = more signal, called active from +8 up or from −8 down.
Test [10] deals with NADPH oxidase 5 (Homo sapiens) (UniProt Q96PH1). Nature of the test: NOX5-dependent H2O2 signal modulators, primary screen, NOX inhibitor project, cell-based, HEK293-NOX5, Amplex Red fluorescence (AID 1161). The note with it: HEK293-NOX5, ionomycin, 45 min, higher = more signal.
Test [11] can be described thus: A549 cell viability effects, profiling panel, calcein-AM fluorescence, 48 h, basal (AID 1162). Note: test concentration not given here. The note with it: higher = more signal.
Test [12] in a line: adipocyte viability effects, profiling panel, cell-based, 3T3-L1 adipocytes, calcein-AM fluorescence, 48 h, basal (AID 1163). Note: test concentration not given here. The conditions noted are these: 3T3-L1 adipocytes viability, higher = more signal.
Test [13] is described as follows: HepG2 cell viability effects, profiling panel, calcein-AM fluorescence, 48 h, basal (AID 1164). Note: test concentration not given here. The conditions noted are these: higher = more signal.
Test [14] can be described thus: MM1S cell viability effects, profiling panel, calcein-AM fluorescence, 48 h, basal (AID 1165).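 Note: viability of MM1S multiple myeloma cells under basal unstimulated conditions; test concentration not given here.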 The conditions noted are these: higher = more signal.
The nature of test [15]: basal RPMI8226 viability, no added stimulus, profiling panel, cell-based, calcein-AM fluorescence, 48 h, PK04 Diversity Set (AID 1166).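 Note: cells grown under basal conditions without added stimulus; test concentration not given here.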 The note with it: RPMI8226 myeloma viability, higher = more signal.
The nature of test [16]: basal HepG2 mitochondrial membrane potential changes, profiling panel, cell-based, JC-1 fluorescence, 24 h, 100 nL compound (AID 1167). Note: test concentration not given here. The note with it: higher = more signal.
Test [17] can be described thus: basal 3T3-L1 adipocyte mitochondrial potential changes, profiling panel, cell-based, JC-1 fluorescence, 3T3-L1 adipocytes, 24 h, 100 nL compound (AID 1168). Note: test concentration not given here. The conditions noted are these: JC-1 mitochondrial fluorescence, higher = more signal, called active from +8 up or from −8 down.
Test [18] can be described thus: basal RPMI8226 mitochondrial membrane potential changes, profiling panel, cell-based, JC-1 fluorescence, 24 h, 100 nL compound (AID 1169). Note: test concentration not given here. The note with it: RPMI8226 myeloma, JC-1 mitochondrial potential fluorescence, higher = more signal.
Test [19] can be described thus: basal MM1S mitochondrial membrane potential changes, profiling panel, cell-based, JC-1 fluorescence, 24 h, 100 nL compound (AID 1170). Note: test concentration not given here. The note with it: higher = more signal.
Test [20] is described as follows: A549 lung cancer cell viability effects, profiling panel, resazurin fluorescence, 24 h, PK04 Diversity Set (AID 1171). Note: test concentration not given here. The conditions noted are these: higher = more signal, called active from +8 up or from −8 down. On the technique in general: The colour change of resazurin is a common sign of viable cells or microbes.

Active and inactive are the calls of the source.

NADPH oxidase 5 (Homo sapiens), sequence (Q96PH1 whole entry, looked up): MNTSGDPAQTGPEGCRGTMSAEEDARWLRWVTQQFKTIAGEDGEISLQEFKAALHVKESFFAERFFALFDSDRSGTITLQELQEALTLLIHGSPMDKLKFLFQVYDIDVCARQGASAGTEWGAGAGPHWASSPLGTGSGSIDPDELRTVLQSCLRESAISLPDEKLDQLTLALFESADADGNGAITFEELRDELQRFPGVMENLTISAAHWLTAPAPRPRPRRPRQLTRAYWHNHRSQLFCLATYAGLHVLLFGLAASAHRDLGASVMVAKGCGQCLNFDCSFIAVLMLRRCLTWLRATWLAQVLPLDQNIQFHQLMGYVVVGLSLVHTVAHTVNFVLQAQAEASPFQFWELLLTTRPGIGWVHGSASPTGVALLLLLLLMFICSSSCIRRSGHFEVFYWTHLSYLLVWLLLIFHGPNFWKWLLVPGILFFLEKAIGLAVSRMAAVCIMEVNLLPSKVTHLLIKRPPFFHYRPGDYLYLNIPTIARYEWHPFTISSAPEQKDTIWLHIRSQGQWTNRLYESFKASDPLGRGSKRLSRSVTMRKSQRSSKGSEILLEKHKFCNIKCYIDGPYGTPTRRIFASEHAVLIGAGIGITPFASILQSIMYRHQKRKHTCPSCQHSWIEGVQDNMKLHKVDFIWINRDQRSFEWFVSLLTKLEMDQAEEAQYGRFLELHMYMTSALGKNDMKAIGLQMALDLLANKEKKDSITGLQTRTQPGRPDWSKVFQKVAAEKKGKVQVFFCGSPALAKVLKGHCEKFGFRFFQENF
NADPH oxidase 4 (Homo sapiens), sequence (Q9NPH5 whole entry, looked up): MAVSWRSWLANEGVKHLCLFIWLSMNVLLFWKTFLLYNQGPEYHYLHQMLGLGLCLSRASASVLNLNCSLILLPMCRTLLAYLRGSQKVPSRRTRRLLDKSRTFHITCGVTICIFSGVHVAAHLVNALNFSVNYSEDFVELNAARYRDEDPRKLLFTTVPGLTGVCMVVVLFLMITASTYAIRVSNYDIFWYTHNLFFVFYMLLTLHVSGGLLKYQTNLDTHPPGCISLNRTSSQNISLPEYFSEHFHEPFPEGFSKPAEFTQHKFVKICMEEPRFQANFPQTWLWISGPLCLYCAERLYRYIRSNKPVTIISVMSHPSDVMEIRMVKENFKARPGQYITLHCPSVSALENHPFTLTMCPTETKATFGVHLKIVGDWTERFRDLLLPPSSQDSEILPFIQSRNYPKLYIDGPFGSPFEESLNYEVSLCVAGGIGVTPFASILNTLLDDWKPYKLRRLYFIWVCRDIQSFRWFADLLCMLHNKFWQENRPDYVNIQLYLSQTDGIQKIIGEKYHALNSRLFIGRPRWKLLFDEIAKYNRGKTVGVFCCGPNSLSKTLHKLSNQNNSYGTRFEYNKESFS
NADPH oxidase 2 (Homo sapiens), sequence (P04839 whole entry, looked up): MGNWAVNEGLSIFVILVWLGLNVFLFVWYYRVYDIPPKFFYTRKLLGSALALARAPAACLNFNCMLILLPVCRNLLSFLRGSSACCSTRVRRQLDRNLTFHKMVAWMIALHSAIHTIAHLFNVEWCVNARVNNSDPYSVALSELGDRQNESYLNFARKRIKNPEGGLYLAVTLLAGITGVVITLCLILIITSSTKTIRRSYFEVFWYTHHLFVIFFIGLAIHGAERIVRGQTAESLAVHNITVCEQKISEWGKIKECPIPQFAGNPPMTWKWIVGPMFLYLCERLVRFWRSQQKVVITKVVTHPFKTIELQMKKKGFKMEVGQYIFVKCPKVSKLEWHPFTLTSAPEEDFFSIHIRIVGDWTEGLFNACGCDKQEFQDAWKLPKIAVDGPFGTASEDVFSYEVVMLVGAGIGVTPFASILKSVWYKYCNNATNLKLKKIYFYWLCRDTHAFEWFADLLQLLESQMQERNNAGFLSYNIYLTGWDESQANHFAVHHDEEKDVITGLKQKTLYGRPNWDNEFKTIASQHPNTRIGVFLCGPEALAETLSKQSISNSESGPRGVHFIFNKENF

For `CC(=O)NCCCC[C@@H]1NC(=O)[C@@H]2C[C@H](C(=O)NCCCCCC[N+](C)(C)C)[C@H](c3cccc(OCCO)c3)N2C1=O`, the z-score in [1] is 0.0924 (inactive); in [3] it was 2.99 (inactive); in test [4], 0.591 (inactive); in [5] it was -0.956 (inactive); in [6], 0.325 (inactive); in test [7], -0.507. The z-score was 1.09 (inactive) in test [8]; 0.91 (inactive) in test [9]; 0.593 in test [10]; -0.339 in test [11]; -0.547 in test [12]; -0.231 in test [13]. For the same molecule, the z-score in test [14] was -0.241; in test [15] it was 0.397; in test [16], -1.51; in [17], -0.0349 (inactive); in test [18], 0.226; in test [19], -0.12. Moreover, the z-score in test [20] was 0.481 (inactive). Moreover, in [2], the composite z-score is 0.156.

For the molecule `O=C(NCc1ccccc1)[C@@H]1c2ccccc2C(=O)N(Cc2cc(F)cc(C(F)(F)F)c2)[C@H]1c1ccc(CO)cc1`, the z-score in [1] was 0.363 (inactive); in test [3] it was 5.82 (inactive); in [4], 1.23 (inactive); in test [5] it was 1.03 (inactive); in [6] it was 0.156 (inactive); in test [7], -0.26. In addition, the z-score in [8] is -2.01 (inactive); in [9] it was 0.598 (inactive); in test [10], -1.58; in test [11] it was 1.5; in [12], -0.115; in [13] it was 1.37. In addition, the z-score in [14] is 0.105; in test [15], -0.161; in test [16] it was 1.88; in test [17], 0.079 (inactive); in test [18] it was 0.79; in test [19] it was -0.511. For the same molecule, the z-score in [20] is -0.811 (inactive). Besides, the composite z-score in test [2] is 0.0455.

With `Cn1c2c(c3ccccc31)C(=O)C1NC2C=CC1(C)C(=O)OCc1ccccc1` (stereo not given), the z-score in test [1] was -1.14 (inactive); in [3], 0.395 (inactive); in [4] it was 0.896 (inactive); in test [5] it was 0.808 (inactive); in test [6], 0.484 (inactive); in test [7], -0.495. Besides, the z-score was -0.343 (inactive) in test [8]; -1.52 (inactive) in test [9]; 1.31 in test [10]; -0.618 in test [11]; -0.0704 in [12]; 0.583 in test [13]. Besides, the z-score in test [14] is -0.175; in [15] it was 0.0208; in [16], 0.603; in test [17], -1.65 (inactive); in [18], -0.0327; in test [19], 0.426. In addition, the z-score in test [20] was -0.078 (inactive). The molecule also displayed a composite z-score in test [2] of 0.125.

On to `[N-]=[N+]=NCc1ccccc1C[C@]1(C(=O)NCCN2CCOCC2)N=C(c2ccc(OCCCO)cc2)O[C@H]1c1ccccc1CN=[N+]=[N-]`, for which the z-score in test [1] was 1.26 (inactive); in [3], 20.7 (active); in [4], 3.07 (inactive); in test [5] it was 0.58 (inactive); in [6], 0.669 (inactive); in [7] it was 2.75. Also, the z-score was -4.56 (inactive) in [8]; -2.27 (inactive) in test [9]; -1.27 in test [10]; 0.0783 in test [11]; 1.99 in test [12]; 0.356 in [13]. Moreover, the z-score is -2.14 in [14]; -3.34 in test [15]; 1.27 in [16]; -0.492 (inactive) in test [17]; -0.784 in test [18]; -1.65 in test [19]. Further, the z-score in test [20] was -0.403 (inactive). Also, in test [2], the composite z-score was determined as 0.453.

On to `C=C(CCCC)C(=O)CC[C@@H](OC(=O)c1ccccc1-c1ccccc1C(=O)O)c1ccc(CO)o1`, for which the z-score in test [1] was -0.467 (inactive); in test [3] it was 1.6 (inactive); in test [4], 0.228 (inactive); in test [5], 1.19 (inactive); in test [6], 0.161 (inactive); in test [7], -0.946. The z-score in test [8] is 1.35 (inactive); in test [9] it was -0.203 (inactive); in test [10], -0.475; in [11] it was -0.64; in [12] it was 0.498; in test [13] it was 0.102. The z-score in test [14] was 0.227; in [15], -0.91; in [16], -1.24; in [17], -0.26 (inactive); in test [18] it was 0.479; in test [19] it was -0.0259. The z-score in test [20] is -0.476 (inactive). In addition, the composite z-score in test [2] is 0.379.

Regarding `O=S(=O)(NCCCO)c1ccc(Br)cc1`, the z-score in [1] was 0.949 (inactive); in test [3] it was 0.168 (inactive); in [4], -0.852 (inactive); in [5], -1.21 (inactive); in test [6] it was -1.71 (inactive); in test [7], 0.679. The z-score is -1.2 (inactive) in [8]; -0.0431 (inactive) in test [9]; 0.102 in [10]; 0.819 in [11]; -0.307 in test [12]; 0.492 in test [13]. The z-score in test [14] was 0.704; in test [15], 1.24; in test [16], 0.76; in test [17] it was 0.371 (inactive); in test [18], 0.514; in [19], -0.722. In test [20], the z-score is -0.285 (inactive). For the same molecule, the composite z-score in test [2] is 0.103.

As for `O=C1O[C@@H](c2ccccc2)[C@@H](c2ccccc2)N2[C@@H](c3ccc(O)cc3)[C@]3(C(=O)Nc4ccccc43)[C@@H](C(=O)N3CCCCCCC3)[C@H]12`, the z-score is -0.779 (inactive) in test [1]; 0.571 (inactive) in test [3]; -0.0476 (inactive) in test [4]; -1.25 (inactive) in test [5]; 0.516 (inactive) in test [6]; -0.274 in test [7]. In addition, the z-score in test [8] is 0.915 (inactive); in [9], 0.522 (inactive); in [10], 1.57; in [11], -0.871; in [12], 0.616; in test [13], 0.404. Besides, the z-score in test [14] is -0.391; in test [15] it was -2.29; in [16] it was -1.79; in [17], 0.145 (inactive); in test [18], -0.659; in [19] it was 0.0147. In addition, the z-score in test [20] was -1.09 (inactive). Besides, in test [2], the composite z-score stood at 2.88.

With `COCCOC(=O)N1C(=O)[C@@]2(c3cc(C#CCC(C(=O)OC)C(=O)OC)ccc31)[C@H](c1ccccc1OCCO)N1[C@H](c3ccccc3)[C@H](c3ccccc3)OC(=O)[C@H]1[C@@H]2C(=O)Nc1nc2ccccc2s1`, the z-score in test [1] is 4.44 (inactive); in test [3], 11.7 (active); in test [4] it was 1.48 (inactive); in test [5] it was 0.444 (inactive); in [6] it was -0.734 (inactive); in test [7] it was 3.72. Moreover, the z-score in test [8] was 1.18 (inactive); in [9], 1.19 (inactive); in [10], -0.494; in test [11] it was 1.7; in test [12], 0.321; in [13] it was 1.4. Also, the z-score in [14] was -0.569; in [15], -0.922; in [16], -2.31; in test [17] it was 0.844 (inactive); in test [18], -0.76; in test [19] it was -0.578. The z-score in [20] is -0.0543 (inactive). The composite z-score in test [2] worked out at 0.437.

As to `COC(=O)[C@@]1(Cc2ccc(OC)cc2)[C@H]2c3cc(C(=O)N(C)C)n(CCSCCO)c3C[C@H]2CN1C(=O)c1ccccc1`, the z-score in test [1] was -0.641 (inactive); in [3], 2.02 (inactive); in test [4], 0.0187 (inactive); in [5], 0.453 (inactive); in [6], 0.641 (inactive); in test [7], -0.368. Also, the z-score is 0.393 (inactive) in test [8]; 0.978 (inactive) in [9]; -0.24 in [10]; -0.46 in test [11]; -0.774 in test [12]; 0.595 in [13]. The z-score was -2.12 in [14]; -0.254 in test [15]; 1.47 in test [16]; -0.358 (inactive) in [17]; 0.179 in test [18]; -1.07 in [19]. The z-score in test [20] was -0.494 (inactive). Further, in [2], the composite z-score was determined as 0.0391.
